The source of these data is PubChem BioAssay (Tox21).

Assay [1] is described as follows: Nuclear factor erythroid 2-related factor 2/antioxidant responsive element (Nrf2/ARE) small molecule agonists: qHTS cell viability counter screen in human keratinocytes (AID 1919968; active = well fitted curve in the direction sought with a large enough effect in the repeat runs; an effect the other way counts as inactive or inconclusive; note: nearly all actives have a fitted effect of over 55% in size). The method in brief: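 Cells of the KeratinoSens line were plated at 1,500 per well and left for 5 h before compound transfer from DMSO stocks. After a 23 h incubation (37 C, 5% CO2), CellTiter-Fluor was added. Signal was taken as fluorescence intensity 1 h later.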

Assay [2] in a line: Nuclear factor erythroid 2-related factor 2/antioxidant responsive element (Nrf2/ARE) small molecule agonists: luciferase reporter gene qHTS assay in human keratinocytes (AID 1919969). Note: nearly all actives have a fitted effect of over 35% in size. In general terms: A reporter such as luciferase makes a cellular process visible.
For assay [3], the target named is Gonadotropin-releasing hormone receptor (Homo sapiens) (UniProt P30968). The experiment in a line: Human gonadotropin-releasing hormone receptor (GnRHR) small molecule agonists, calcium flux assay in GnRHR-HEK293 cells (AID 1920063). Note: nearly all actives have a fitted effect of over 35% in size. The method in brief:
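Compounds dissolved in DMSO are pin-transferred onto dye-loaded GnRHR-HEK293 cells, which were seeded 18 h before at 37 C/5% CO2. Calcium signal is read as fluorescence intensity at 1 s intervals for 3 min.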
In general terms: Calcium assays in cells follow changes in intracellular calcium, usually with a dye or a luminescent sensor.

Assay [4] concerns the target KiSS-1 receptor (Homo sapiens) (UniProt Q969F8). The experiment in a line: Human kisspeptin (KISS1R) small molecule agonists, calcium flux assay in KISS1R-HEK293 cells (AID 1920064; active = well fitted curve in the direction sought with a large enough effect in the repeat runs; an effect the other way counts as inactive or inconclusive). The method in brief:
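Cell line: HEK293, stable human KISS1R. Dye loading 1 h at 37 C after 18 h culture. Read: kinetic fluorescence, 480/540 nm, 3 min at 1 s intervals.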

The nature of assay [5]: G protein-coupled receptor (GPCR) small molecule agonists, calcium flux assay: HEK293 wild type cell line counter screen (AID 1920065). The method in brief:
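Tox21 10K compounds, 15 concentrations each in triplicate, pin-transferred in DMSO onto dye-loaded cells; kinetic read at 480/540 nm for 3 min, 1 s intervals.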

A short description of assay [6]: p53 small molecule agonists, cell-based qHTS assay with human liver microsomes (AID 1963577).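 Note: p53 response element beta-lactamase reporter cells with liver microsomes plus NADPH.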 The method in brief: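 Steps: plate p53RE-bla cells, incubate 5 h at 37 C; add compound in DMSO; add microsomes (0.5 mg/mL final) and NADPH (0.5 mg/mL final); incubate 16 h at 37 C; add LiveBLAzer, 2 h RT; read fluorescence.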
A general note: Quantitative high-throughput screening tests each substance at several concentrations.

Assay [7] can be described thus: p53 small molecule agonists, cell-based qHTS assay with rat liver microsomes (AID 1963578). The method in brief:
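Metabolic activation is supplied by rat liver microsomes with NADPH (each 0.5 mg/mL final). p53RE-bla cells incubate with compound 16 h at 37 C; reporter activity is measured by LiveBLAzer fluorescence.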

Assay [8] can be described thus: p53 small molecule agonists, cell-based qHTS assay with human liver microsomes: qHTS cell viability counter screen (AID 1963579). Note: nearly all actives have a fitted effect of over 45% in size. The method in brief:
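After the 460/530 nm beta-lactamase read, CellTiter-Glo was added to the same wells and luminescence measured after 30 min at room temperature, giving viability of p53RE-bla cells treated 16 h with compounds plus microsomes and NADPH.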

Assay [9] in a line: p53 small molecule agonists, cell-based qHTS assay with rat liver microsomes: qHTS cell viability counter screen (AID 1963580). Note: nearly all actives have a fitted effect of over 45% in size. The method in brief:
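Counter screen for cytotoxicity under metabolic activation: rat liver microsomes and NADPH, 0.5 mg/mL final each, added with compounds to p53RE-bla HCT-116 cells; 16 h at 37 C, then ATP luminescence read.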

A short description of assay [10]: p53 small molecule agonists, cell-based qHTS assay: qHTS cell viability counter screen (AID 1963581). Note: nearly all actives have a fitted effect of over 45% in size. The method in brief: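 ATP content measured by luminescence in HCT-116 p53RE-bla cells treated 16 h at 37 C, same wells as the reporter screen.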
A short description of assay [11]: p53 small molecule agonists, cell-based qHTS assay (AID 1963582; active = well fitted activation curve with a large enough effect in the signal ratio in the repeat runs, not every such curve was filed as active; the % refers to the signal ratio). Put shortly:
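16 h compound exposure (37 C) of p53 response element–bla cells, preceded by 5 h recovery at 37 C/5% CO2; read-out via LiveBLAzer B/G FRET substrate, 2 h RT, fluorescence intensity.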

The target in assay [12] is 5-hydroxytryptamine receptor 2A (Homo sapiens) (UniProt P28223). The experiment in a line: 5-hydroxytryptamine receptor 2A (HTR2A) small molecule agonists, cell-based qHTS assay (AID 1963587). Note: nearly all actives have a fitted effect of over 30% in size. The method in brief:
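HTR2A-CHO cells, plated 18 h at 37 C/5% CO2, dye-loaded 1 h at 37 C; compounds in DMSO added by pin tool (agonist mode). Intracellular calcium flux read as kinetic fluorescence on FDSS over 2 min at 1 s intervals.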

The target in assay [13] is Muscarinic acetylcholine receptor M1 (Homo sapiens) (UniProt P11229). The experiment in a line: Cholinergic receptor muscarinic 1 (CHRM1) small molecule antagonists, cell-based qHTS assay (AID 1963588). Note: nearly all actives have a fitted effect of over 40% in size. Note: potency is the fitted concentration of half-maximal effect. Put shortly: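 Compounds were tested at 15 concentrations in three independent runs. Dye-loaded CHRM1-CHO cells were exposed 5 min at room temperature before stimulation by acetylcholine added at 50nM. Intracellular calcium was read kinetically on FDSS for 3 min.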

Assay [14] has the same target. Kind of assay: Cholinergic receptor muscarinic 1 (CHRM1) small molecule agonists, cell-based qHTS assay (AID 1963589). Note: nearly all actives have a fitted effect of over 35% in size. The method in brief: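 Homogeneous fluorescence calcium flux, agonist mode. Human M1-expressing CHO cells; compound dosed at 15 concentrations, three independent runs; signal sampled every 1 sec.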
Assay [15] deals with Beta-2 adrenergic receptor (Homo sapiens) (UniProt P07550). The experiment in a line: Adrenergic beta2 receptor (ADRB2) small molecule antagonists, cell-based qHTS assay (AID 1963592). Note: series mostly up to about 92 µM; nearly all actives have a fitted effect of over 50% in size. Put shortly:
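Assay format: CHO-ADRB2 cells, 18-20hr seeding at 37C/5% CO2, then compound plus 1nM isoproterenol agonist mix for 0.5hr RT. Homogeneous time-resolved fluorescence cAMP detection after 1hr, expressed as 665/615 nm ratio.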

The target of assay [16] is D(2) dopamine receptor (Homo sapiens) (UniProt P14416). Kind of assay: Dopamine D2 receptor (DRD2) small molecule agonists, cell-based qHTS assay (AID 1963594). Note: nearly all actives have a fitted effect of over 35% in size. Put shortly: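 HEK293 cells stably expressing DRD2 were cultured 24 h at 37 C, then given Ro20-1724 (0.1 mM final) and compounds for 10 min at room temperature. NKH477 (200nM) was then added for 30 min. cAMP was read by HTRF.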

For assay [17] the target is unchanged. The experiment in a line: Dopamine D2 receptor (DRD2) small molecule antagonists, cell-based qHTS assay (AID 1963595; active = well fitted inhibition curve with a large enough effect in the signal ratio in the repeat runs, with a control signal flat; the % refers to the signal ratio). The method in brief: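 In this cell-based antagonist screen, compounds act for 10 min at room temperature before a 30 min challenge with 12 nM quinpirole and 200 nM NKH477. cAMP is quantified by HTRF competition in DRD2-HEK293 cells containing 0.1 mM Ro20-1724.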

Assay [18] is described as follows: cAMP Responsive Elements (CRE) small molecule agonists, cell-based qHTS assay (AID 1963590). The method in brief:
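HEK 293T cells stably bearing CRE-bla were plated at 2,000 cells per well and rested 18 h. Compounds, positive controls or DMSO were added for 3 h at 37 C. LiveBLAzer B/G substrate was then loaded for 2 h at room temperature.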

Assay [19] is described as follows: cAMP Responsive Elements (CRE) small molecule antagonists, cell-based qHTS assay (AID 1963591; active = well fitted inhibition curve with a large enough effect in the signal ratio in the repeat runs, not every such curve was filed as active; the % refers to the signal ratio). Put shortly: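 First, CRE-bla HEK293T cells settled 18 h at 37 C. Next, compound and 0.25 uM final NKH477 were applied for 3 h. Last, LiveBLAzer B/G substrate was loaded for 2 h at room temperature.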
Assay [20] deals with Beta-2 adrenergic receptor (Homo sapiens) (UniProt P07550). Kind of assay: Adrenergic beta2 receptor (ADRB2) small molecule agonists, cell-based qHTS assay (AID 1963593).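 Note: CHO cells stably overexpressing human ADRB2.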 Put shortly: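 CHO cells stably over-expressing ADRB2 were plated overnight at 37C, then dosed with compounds plus a stimulation mix containing 100uM IBMX and 25uM Ro-20-1724 for 0.5hr at room temperature. cAMP was measured by HTRF competition, 1hr.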

Values without a mark were called inactive. Records with an inconclusive call do not appear. The source made the active and inactive calls. Unless noted, calls come from the whole dose curve.
% is set by controls: 0 for no effect and ±100 for the full control effect.

Muscarinic acetylcholine receptor M1 (Homo sapiens), sequence (P11229 whole entry, looked up): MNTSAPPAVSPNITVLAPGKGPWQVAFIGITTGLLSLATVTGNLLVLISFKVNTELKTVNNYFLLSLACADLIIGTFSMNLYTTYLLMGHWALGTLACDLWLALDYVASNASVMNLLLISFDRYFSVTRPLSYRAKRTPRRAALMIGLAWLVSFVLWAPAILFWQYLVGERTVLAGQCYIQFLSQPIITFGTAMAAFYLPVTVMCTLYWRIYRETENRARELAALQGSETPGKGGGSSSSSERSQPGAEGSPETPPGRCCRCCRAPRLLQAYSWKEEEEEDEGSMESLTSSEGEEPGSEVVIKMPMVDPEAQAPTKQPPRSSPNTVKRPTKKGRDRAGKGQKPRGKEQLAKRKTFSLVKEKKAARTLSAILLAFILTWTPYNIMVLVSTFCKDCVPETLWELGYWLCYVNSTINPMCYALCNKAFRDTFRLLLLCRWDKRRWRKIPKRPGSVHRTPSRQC
KiSS-1 receptor (Homo sapiens), sequence (Q969F8 whole entry, looked up): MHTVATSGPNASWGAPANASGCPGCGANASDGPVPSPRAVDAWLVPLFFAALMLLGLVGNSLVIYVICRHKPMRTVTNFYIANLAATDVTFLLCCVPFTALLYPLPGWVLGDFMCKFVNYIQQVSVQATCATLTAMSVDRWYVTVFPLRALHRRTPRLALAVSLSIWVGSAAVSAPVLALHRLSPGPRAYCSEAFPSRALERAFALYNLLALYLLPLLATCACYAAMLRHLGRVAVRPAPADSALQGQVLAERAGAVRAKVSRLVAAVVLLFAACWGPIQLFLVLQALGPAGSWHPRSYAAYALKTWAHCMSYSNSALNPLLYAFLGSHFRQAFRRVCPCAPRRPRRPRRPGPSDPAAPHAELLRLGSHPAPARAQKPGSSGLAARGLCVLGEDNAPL
5-hydroxytryptamine receptor 2A (Homo sapiens), sequence (P28223 whole entry, looked up): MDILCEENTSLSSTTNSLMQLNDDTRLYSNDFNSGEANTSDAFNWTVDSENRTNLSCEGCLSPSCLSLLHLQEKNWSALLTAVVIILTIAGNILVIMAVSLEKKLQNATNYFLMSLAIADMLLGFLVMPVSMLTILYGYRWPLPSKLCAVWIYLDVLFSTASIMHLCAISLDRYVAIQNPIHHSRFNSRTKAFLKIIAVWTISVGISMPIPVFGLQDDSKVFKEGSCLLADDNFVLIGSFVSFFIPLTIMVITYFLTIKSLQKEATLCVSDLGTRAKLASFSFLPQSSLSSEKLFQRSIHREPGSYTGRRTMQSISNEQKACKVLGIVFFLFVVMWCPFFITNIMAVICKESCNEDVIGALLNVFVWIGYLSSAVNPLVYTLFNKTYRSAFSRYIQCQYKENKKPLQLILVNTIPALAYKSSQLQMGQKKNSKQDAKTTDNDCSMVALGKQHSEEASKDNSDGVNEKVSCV
Beta-2 adrenergic receptor (Homo sapiens), sequence (P07550 whole entry, looked up): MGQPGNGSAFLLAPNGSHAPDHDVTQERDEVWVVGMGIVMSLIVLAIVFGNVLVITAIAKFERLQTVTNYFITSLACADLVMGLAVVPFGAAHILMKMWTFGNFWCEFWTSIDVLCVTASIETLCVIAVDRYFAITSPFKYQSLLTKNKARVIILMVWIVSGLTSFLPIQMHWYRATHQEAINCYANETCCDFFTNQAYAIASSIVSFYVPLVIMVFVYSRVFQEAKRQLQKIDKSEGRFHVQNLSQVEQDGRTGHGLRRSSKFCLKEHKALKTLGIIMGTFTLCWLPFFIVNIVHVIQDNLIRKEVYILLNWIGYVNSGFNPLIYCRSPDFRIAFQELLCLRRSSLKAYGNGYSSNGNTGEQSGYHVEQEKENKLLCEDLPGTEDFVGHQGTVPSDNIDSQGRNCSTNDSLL
Gonadotropin-releasing hormone receptor (Homo sapiens), sequence (P30968 whole entry, looked up): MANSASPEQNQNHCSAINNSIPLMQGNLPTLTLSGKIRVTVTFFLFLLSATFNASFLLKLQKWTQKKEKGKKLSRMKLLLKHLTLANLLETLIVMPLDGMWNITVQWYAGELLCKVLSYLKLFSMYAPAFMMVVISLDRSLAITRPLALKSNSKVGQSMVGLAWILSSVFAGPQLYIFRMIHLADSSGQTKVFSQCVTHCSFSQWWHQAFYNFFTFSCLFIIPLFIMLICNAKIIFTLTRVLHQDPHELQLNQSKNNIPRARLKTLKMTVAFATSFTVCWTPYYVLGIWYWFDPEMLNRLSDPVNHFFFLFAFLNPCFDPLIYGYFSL
D(2) dopamine receptor (Homo sapiens), sequence (P14416 whole entry, looked up): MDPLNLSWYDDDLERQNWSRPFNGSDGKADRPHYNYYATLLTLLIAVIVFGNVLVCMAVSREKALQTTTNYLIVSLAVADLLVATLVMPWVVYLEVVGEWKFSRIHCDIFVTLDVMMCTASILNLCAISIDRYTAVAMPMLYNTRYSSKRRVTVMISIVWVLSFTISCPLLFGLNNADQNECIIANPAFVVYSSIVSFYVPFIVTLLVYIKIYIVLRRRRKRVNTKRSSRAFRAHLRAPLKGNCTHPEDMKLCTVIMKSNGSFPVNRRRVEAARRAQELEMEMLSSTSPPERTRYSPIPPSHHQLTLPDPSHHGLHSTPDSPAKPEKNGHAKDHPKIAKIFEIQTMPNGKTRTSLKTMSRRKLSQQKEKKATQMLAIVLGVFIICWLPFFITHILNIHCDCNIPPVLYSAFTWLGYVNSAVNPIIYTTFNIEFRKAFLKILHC

For `CCO[Si](C)(CCCOCC1CO1)OCC` (stereo not drawn), the Potency entry in assay [1], in [2], in assay [3], in [6], in assay [7] and in [8] was “inactive” in each case. In addition, the Potency result in assay [9], in assay [10], in [11], in assay [12], in assay [13] and in assay [14] was “inactive” throughout. The Potency entry in [15], in [16] and in [17] was “inactive” in each case. For the same compound, the result in assay [4] and in assay [5] was inactive.

Regarding `CN1Cc2cc(C(=O)N3CCC(C4CCNCC4)CC3)ccc2N[C@@H](CC(=O)O)C1=O`, the Potency result in [1], in [2], in assay [3], in [6], in assay [7] and in [8] was “inactive” each time. In addition, the Potency result in assay [9], in assay [10], in [11], in assay [12], in [15] and in assay [16] was “inactive” each time. In assay [17], the Potency result was “inactive”. Also, the outcome in assay [4] and in assay [5] was inactive. The Potency in [13] is 1630 nM (active).

As for `CN(C)CCCSc1ccccc1NC(=O)/C=C/c1ccccc1`, the Potency result in assay [1], in assay [2], in [3], in assay [6], in assay [7] and in assay [8] was “inactive” each time. Moreover, the Potency result in assay [9], in [10], in [11], in assay [13], in assay [14] and in [18] was “inactive” each time. Besides, the Potency result in assay [19], in [15], in [20] and in assay [16] was “inactive” each time. Besides, the result in assay [4] and in assay [5] was inactive.

Take `COc1ccc(OC(=O)N(CC(=O)O)Cc2ccc(OCCc3nc(-c4ccccc4)oc3C)cc2)cc1`: the Potency result in assay [1], in assay [2], in [3], in [6], in assay [7] and in assay [8] was “inactive” each time. In addition, the Potency entry in [9], in [10], in [11], in [13], in assay [14] and in [15] was “inactive” in each case. The Potency result in assay [16] and in assay [17] was “inactive” throughout. Moreover, the result in assay [4] and in assay [5] was inactive.

In the case of `CCCCN1CCCC1C(=O)Nc1c(C)cc(C)cc1C` (stereo not drawn), the Potency entry in [1], in assay [2], in assay [3], in assay [6], in assay [7] and in assay [8] was “inactive” throughout. In addition, the Potency result in assay [9], in assay [10], in [11], in assay [12], in [13] and in assay [14] was “inactive” in each case. The Potency entry in [15], in assay [16] and in assay [17] was “inactive” throughout. Moreover, the outcome in assay [4] and in assay [5] was inactive.

With `O=C(NC(Cc1cc(=O)[nH]c2ccccc12)C(=O)O)c1ccc(Cl)cc1` (stereo not drawn), the Potency entry in assay [1], in assay [2], in [3], in assay [6], in assay [7] and in assay [8] was “inactive” each time. The Potency result in assay [9], in [10], in assay [11], in [12], in assay [13] and in [18] was “inactive” throughout. Moreover, the Potency result in [19], in assay [15], in [16] and in [17] was “inactive” in each case. Moreover, the outcome in [4] and in assay [5] was inactive.

Turning to `CCCCCCCCCCCCCCCCCO`, the activity change, negative = cytotoxicity is 0.787% [at 19 µM] in assay [1], -0.024% [at 13.5 µM] in assay [8], -2.14% [at 13.5 µM] in assay [9] and 17.8% [at 13.5 µM] in [10]. For the same compound, the activity, positive = activation in assay [2] was -1.74% [at 19 µM]. In assay [3], the activity change is 4.53% [at 11.8 µM, active compounds read high]. Moreover, the activation in [4] was 3.41% [at 15.8 µM]; in assay [5], -0.253% [at 11.8 µM]; in assay [6], 4.84% [at 13.5 µM]; in [7], 1.18% [at 13.6 µM]; in assay [11], -2.02% [at 13.5 µM]; in [14] it was -0.0126% [at 15.8 µM]. The results for the activation in assay [18] and in assay [16] were -0.514% [at 19 µM] and 0.198% [at 19 µM], respectively. Further, the activity, negative = inhibition in assay [13] is -16.4% [at 12.6 µM]. Also, the activity change, negative = inhibition was 0.936% [at 18.9 µM] in [19], -1.56% [at 19 µM] in assay [15] and 6.26% [at 18.9 µM] in [17].

On to `CN(C)CC/C=C1/c2ccccc2COc2ccc(CC(=O)O)cc21`, for which the Potency result in assay [1], in assay [2], in assay [3], in assay [6], in assay [7] and in [8] was “inactive” in each case. The Potency result in [9], in assay [10], in assay [11], in assay [12], in [14] and in assay [18] was “inactive” each time. The Potency result in [19], in assay [15], in assay [16] and in assay [17] was “inactive” each time. The outcome in assay [4] and in assay [5] was inactive.
